Shown are actives, neighbours in structure and some others; about 19% of the full set was active somewhere.
IL-1B inflam inh: qHTS for Inhibitors of Inflammasome Signaling: IL-1-beta AlphaLISA Primary Screen | THP-1 LPS/ATP IL-1B secretion, AlphaLISA, 16 h; active compounds read low | actives 4.7% (n = 360,000) | activity change, % at 57.5 µM; in the data active means activity change below about -50%; inconclusive means mostly about -30% to -49%
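THP-1 cells pretreated 1 hr with compounds (up to 57.5 uM final), then stimulated with LPS (250 ng/mL final) plus ATP (1.25 mM final); secreted IL-1B measured by AlphaLISA after 16 hr, decreased signal indicating inhibition.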
HT1080 IDH1KD tx: qHTS for induction of synthetic lethality in tumor cells producing 2HG: qHTS for the HT-1080-IDH1KD cell line; Potency, µM (highest dose often 46.1 µM), without a hit: at the top dose activity, negative = toxicity, most hits filed as cytotoxic; actives 2% (n = 360,000); HT-1080 IDH1 knockdown viability, ATP luminescence, 48 h;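 further: potency means the concentration at half of the fitted maximal effect; 0% = DMSO wells and -100% = cell-free medium wells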
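% activity derives from luminescence (CellTiter-Glo), normalised to DMSO and no-cell wells. HT-1080-IDH1KD cells, 750/well, had 48 h compound exposure at 37 °C.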
ELG1 DNA repair: qHTS screen for small molecules that inhibit ELG1-dependent DNA repair in human embryonic kidney (HEK293T) cells expressing luciferase-tagged ELG1 | HEK293T ELG1-luciferase reporter, luminescence, 16 h; DNA damage induced by 5-fluorouridine | Potency, µM (highest dose often 46.1 µM), without a hit: at the top dose activity change, negative = inhibition, hits mostly inhibitors | actives 2.3% (n = 330,000) | AID 504467, 2011; further: potency means the concentration at half of the fitted maximal effect; nearly all actives have a fitted effect of over 55% in size
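Quantitative HTS, concentration-response format. 2,000 cells/well co-treated with 5-fluorouridine and compound, 16 hr in 5% CO2 at 37 °C; ONE-Glo luminescence read after 30 min.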
DT40 TDP1 no CPT: qHTS for Inhibitors of human tyrosyl-DNA phosphodiesterase 1 (TDP1): qHTS in cells in absence of CPT; DT40 Tdp1-/- hTDP1 cells, no CPT, ATP luminescence, 48 h; Potency, µM (doses to about 46.2 µM), for inactives: top-dose activity change, negative = growth inhibition, usual class: inhibitors; actives 15% (n = 420,000); AID 686978, 2013; further: potency means the concentration at half of the fitted maximal effect; nearly all actives have a fitted effect of over 55% in size
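Growth kinetics read by CellTiter-Glo luminescence after ≥48 hr at 37 °C. Cells: DT40 Tdp1-/- stably carrying human TDP1, 400 per well, compound exposure in the absence of CPT (DMSO vehicle).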
HT1080NT lethal: qHTS for induction of synthetic lethality in tumor cells producing 2HG: qHTS for the HT-1080-NT fibrosarcoma cell line. HT-1080-NT fibrosarcoma viability, CellTiter-Glo ATP luminescence, 48 h. Potency, µM (highest dose often 46.1 µM), for inactives: at the highest dose activity, negative = less viability, most hits filed as cytotoxic. actives 1.6% (n = 360,000);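 further: NT is the 2HG producing partner of a matched IDH1 knockdown line; potency means the concentration at half of the fitted maximal effect; 0% = DMSO-treated cells and -100% = media-only wells without cells; nearly all actives have a fitted effect of over 55% in size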
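Read-out is CellTiter-Glo luminescence after 10 minutes at room temperature, following 48 hours' compound treatment of HT-1080-NT cells (750 cells/well, RPMI, 5% FBS, 37 degrees C).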
TDP1 cell CPT: qHTS for Inhibitors of human tyrosyl-DNA phosphodiesterase 1 (TDP1): qHTS in cells in presence of CPT; chicken DT40 Tdp1-/-;hTDP1 cells + 20 nM CPT, ATP luminescence, 48 h; Potency, µM (highest dose often 46.2 µM), without a hit: at the top dose activity change, negative = growth inhibition, actives largely listed as inhibitors; actives 12% (n = 420,000); further: potency means the concentration at half of the fitted maximal effect; nearly all actives have a fitted effect of over 55% in size
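Chicken DT40 Tdp1-/- cells complemented with human TDP1, 400 cells/well, exposed to compounds plus 20 nM camptothecin for at least 48 h at 37 C; viability read as ATP content by CellTiter-Glo luminescence.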
* = called active by the depositor; ? = inconclusive; . = not tested or not shown; ! = not active in a repeat; [ ] = dose if it differs, or a comment. Unless noted, the call rests on the fitted dose curve; in most records, active means well fitted curve in the direction sought with a large enough effect; inconclusive means small, poorly fitted or top-dose-only effect, or another doubt; inactive means no such curve, though single readings can be large; an effect the other way counts as inactive or inconclusive. Unless noted, on the % scale 0 is the no-effect control and ±100 the full control effect.

SMILES	IL-1B inflam inh	HT1080 IDH1KD tx	ELG1 DNA repair	DT40 TDP1 no CPT	HT1080NT lethal	TDP1 cell CPT
CCOc1ccc(CCNC(=O)Cn2nc(CC)n3c(cc4sccc43)c2=O)cc1	.	.	.	-2%	.	-2%
Cc1cc2ccccc2n2c(SCC(=O)Nc3ccc(S(=O)(=O)N4CCC(C)CC4)cc3)nnc12	-9	-3%	26µM*	23µM*	1%	29µM*
O=C(CSc1nc2ccccc2c(=O)[nH]1)c1ccc(O)cc1O	28	?	1%	?	-30%	13µM*
CC(C)Oc1ccc(CNC(=O)CCCn2c(=O)c3cccn3c3ccccc32)cc1	.	.	.	23µM*	.	16µM*
c1ccc2sc(Nc3nc4cc5c(cc4s3)OCO5)nc2c1	19	-11%	?	?	-15%	23µM*
Cc1cccc([C@@H]2[C@@H]3C(=O)N(Cc4ccccc4)C(=O)[C@@H]3[C@]3(Cc4ccc(Cl)cc4)C(=O)N(c4ccc(Br)cc4)C(=O)N23)c1	-10	10%	8%	?	6%	-29%
Cn1c(-c2ccc(F)cc2)cnc1NCc1cccc([N+](=O)[O-])c1	?	-1%	2%	?	5%	?
Cc1c(C(=O)N2C[C@@H](C)O[C@@H](C)C2)oc2c(F)cccc12	6	14%	?	?	-5%	?
CCNc1nc(NCC)nc(N/N=C/c2ccc(Br)cc2)n1	?	-4%	-15%	?	-11%	-29%
Cc1ccc(NC(=O)c2ccc(-n3c(C)nnc3C)cc2)cc1F	.	.	.	-30%	.	-23%
CN1C(=O)/C(=N\OC(=O)c2cccc3ccccc23)c2ccccc21	-100*	?	?	13µM*	13µM*	12µM*
CN(C)/C=C/C(=O)c1ccncc1	0	1%	7%	-5%	2%	-3%
Cc1nc2ccccc2n1Cc1ccccc1	53	?	?	?	-2%	16µM*
Cc1c(CCC(=O)NCCC(=O)O)c(=O)oc2c(C)c3oc4c(c3cc12)CCCC4	10	0%	2%	2%	1%	5%
Fc1ccc(CNC(=S)NC2CCCC2)cc1	-142*	?	-5%	?	-24%	?
CC1(c2ccc3ccccc3c2)NC(=O)N(CC(=O)N2CCN(Cc3ccc(C#N)cc3)CC2)C1=O (centres undefined)	-6	-22%	-15%	2.1µM*	?	3.3µM*
COc1ccc(C(=O)NCCCN2CCOCC2)cc1	-7	3%	25%	-2%	2%	6%
CC(c1nc2ccccc2n1Cc1ccccc1)N1CCCCC1 (centres undefined)	-11	-2%	5%	18µM*	-6%	16µM*
CN(CCO)c1ccc(-c2nn(C)c(=O)c3ccccc23)cc1[N+](=O)[O-]	-16	-1%	14%	8.2µM*	1%	?
CCOc1ccccc1CNCCNC(=O)c1nonc1N	-2	17%	?	26µM*!	4%	?
CC(=O)Nc1ccc(S(=O)(=O)NCc2ccncc2)cc1	38	-10%	-14%	9.2µM*	0%	9.2µM*
Cc1nn2c(-c3ccco3)ccnc2c1-c1ccc(Cl)cc1	.	.	.	?	.	-5%
O=C(CCN1C(=O)COc2ccccc21)NCCCN1CCN(c2ccccc2F)CC1	-3	-13%	-10%	?	0%	18µM*
Cc1cc(C(=O)CN2C(=O)c3cccc(N)c3C2=O)c(C)n1Cc1cccs1	-19	-15%	?	21µM*	-11%	?
COc1ccccc1OCCCN1CCC(C(O)(c2ccccc2)c2ccccc2)CC1	-54*	16µM*	.	21µM*	21µM*	?
SMILES	IL-1B inflam inh	HT1080 IDH1KD tx	ELG1 DNA repair	DT40 TDP1 no CPT	HT1080NT lethal	TDP1 cell CPT
CCOC(=O)[C@]12CCC=C1N(Cc1ccccc1)C(=O)[C@H](CC(=O)NCCc1ccccc1OC)C2	-4	-1%	.	?	-4%	?
CC1CCCC(NC(=O)C2COc3ccccc3O2)C1C (centres undefined)	-1	2%	0%	?	-2%	-20%
COc1cc(C2=NOC(C(=O)Nc3ccc(C(C)=O)cc3)C2)cc(OC)c1OC (centres undefined)	-5	5%	?	-5%	-15%[9.24 µM]	-21%
COc1ccc(-c2cc(-c3nnc(COC(=O)CC4CC5CCC4C5)o3)c3ccccc3n2)cc1OC (centres undefined)	0	-11%	18µM*	21µM*	-10%	21µM*
C=CC[C@@H](CC(=O)NCCO)C(=O)N[C@@H](COC(=O)[C@@H](CC=C)Cc1ccc(F)cc1)Cc1ccccc1	-6	-9%	-2%	?	-1%	18µM*
CC(=O)N1CCN(C(=O)CCc2nc3ccccc3c(=O)[nH]2)CC1	9	9%	0%	8%	-2%	?
COC(=O)c1[nH]c2cccc(OC)c2c1NC(=O)CCN1CCN(c2cccc(Cl)c2)CC1	.	.	18µM*	.	.	.
CCNc1ncc2nc(-c3ccc(Cl)cc3)c(=O)n(Cc3cccs3)c2n1	.	.	.	-15%	.	-18%
CCc1ccc(N2CCn3c2nc2c3c(=O)n(Cc3cccc(C)c3)c(=O)n2C)cc1	.	.	.	4%	.	?
COc1ccc(C2=NN(CC(=O)NCCc3ccccc3)C(=O)CC2)cc1	.	.	.	-15%	.	-1%
Brc1ccc(-c2csc3[n+]2CCCCC3)cc1	7	-21%	?	?	-3%	-4%
C[C@H](O)[C@@H]1CN2CCc3c([nH]c4ccccc34)[C@@H]2C[C@@H]1N(C)C(=O)NC1CCCCC1	7	-27%	.	?	-10%	?
Cc1cc(NC(=O)Nc2ccccc2)n(C(C)(C)C)n1	10	2%	-5%	3%	6%	2%
COc1ccc(/C=C(/NC(=O)c2ccccc2)C(=O)N/N=C/c2ccc3c(c2)OCO3)cc1OC	-69*	-15%	?	-28%	?	-27%

Screening data deposited in PubChem BioAssay by National Center for Advancing Translational Sciences (NCATS).
